Measurements reported in PubChem BioAssay.
The source made the active and inactive calls. Cut-off read from the data, not from the text of the source, unless noted: active = inhibition above about 33%; inactive = the rest.

How the values were obtained:
[1] = molecular target: Nuclear receptor coactivator 3 (Homo sapiens) (UniProt Q9Y6Q9); assay: NCOA3 GAL4-fusion reporter inhibition – cell-based, luminescence, quadruplicate, confirmation (AID 588792;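 active = mean inhibition over 43.08%, the solvent-only control mean plus 3 SD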;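 note: 0% = DMSO treated cells and 100% = gossypol at 36 µM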); conditions: HEK293 GAL4-SRC3 luciferase reporter, at 3.6 µM, active compounds read high
[2] = test system: transactivating tegument protein VP16 (Human herpesvirus 1), Gal4-VP16 luciferase reporter; assay: repression of VP16-driven luciferase reporter – cell-based, luminescence, high throughput, counter-screen for SRC3 inhibitor project (AID 588794; in the data active = inhibition above about 30%); conditions: mammalian cells, at 3.6 µM, active compounds read high
[3] = molecular target: Nuclear receptor coactivator 1 (Homo sapiens) (UniProt Q15788); assay: NCOA1 GAL4-fusion reporter inhibition – cell-based, luminescence, quadruplicate, confirmation (AID 588820;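 active = mean inhibition above 46.68%, the untreated control wells mean plus 3 SD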;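 note: 0% = DMSO wells and 100% = gossypol 36 µM treated wells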); conditions: HEK293 GAL4-SRC1 luciferase reporter, at 3.6 µM, active compounds read high
[4] = repression of VP16-driven luciferase reporter – cell-based, luminescence, high throughput, counter-screen for SRC1 inhibitor project (AID 588824; in the data active = inhibition above about 25%); conditions: cell-based VP16 transactivation luciferase luminescence; at 3.6 µM; active compounds read high
[5] = StAR promoter reporter inhibitors, counter-screen for LRH-1 inverse agonist project, cell-based, luminescence, high throughput (AID 651611; in the data active = inhibition above about 28%); conditions: StAR promoter luciferase reporter counterscreen, at 3.6 µM, active compounds read high
[6] = molecular target: Nuclear receptor subfamily 5 group A member 2 (Homo sapiens) (UniProt O00482); assay: NR5A2 activity suppression in reporter cells – cell-based, luminescence, confirmation (AID 651613; in the data active = inhibition above about 42%;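 note: HEK293T cells co-transfected with LRH-1 and StAR promoter luciferase reporter; 0% = vehicle wells and 100% = parental cells lacking receptor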); conditions: cell-based LRH-1 luciferase reporter, inverse agonism; at 3.6 µM; active compounds read high
[7] = molecular target: Steroidogenic factor 1 (Homo sapiens) (UniProt Q13285); assay: inverse agonism at SF1 nuclear receptor – cell-based, luminescence, high throughput, counter-screen for LRH-1 inverse agonist project (AID 651614; in the data active = inhibition above about 44%;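 note: cells cotransfected with StAR promoter reporter and SF1 expression vector; 0% = vehicle on cells with receptor and 100% = vehicle on cells lacking receptor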); conditions: cell-based SF1 luciferase reporter, at 3.6 µM, active compounds read high
[8] = compounds suppressing VP16-driven luciferase signal – cell-based, luminescence, high throughput, counter-screen for LRH-1 inverse agonist project (AID 651615); conditions: Gal4-VP16 luciferase reporter cells, at 3.6 µM, active compounds read high

Measured: inhibition

Steroidogenic factor 1 (Homo sapiens), sequence (Q13285 whole entry, looked up, the tested form may be a part): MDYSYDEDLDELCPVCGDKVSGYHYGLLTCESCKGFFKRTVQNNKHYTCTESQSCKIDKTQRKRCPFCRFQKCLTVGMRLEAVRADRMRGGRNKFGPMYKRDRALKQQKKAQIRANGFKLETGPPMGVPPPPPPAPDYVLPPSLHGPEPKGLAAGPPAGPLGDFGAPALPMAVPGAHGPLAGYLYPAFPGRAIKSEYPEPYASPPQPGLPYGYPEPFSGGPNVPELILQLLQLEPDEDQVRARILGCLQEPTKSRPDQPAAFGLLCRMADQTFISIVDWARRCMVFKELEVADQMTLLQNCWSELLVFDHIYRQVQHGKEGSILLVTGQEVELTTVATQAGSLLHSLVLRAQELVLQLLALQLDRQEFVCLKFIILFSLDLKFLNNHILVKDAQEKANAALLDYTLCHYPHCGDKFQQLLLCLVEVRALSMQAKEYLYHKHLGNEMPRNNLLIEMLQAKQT
Nuclear receptor coactivator 1 (Homo sapiens), sequence (Q15788 whole entry, looked up, the tested form may be a part): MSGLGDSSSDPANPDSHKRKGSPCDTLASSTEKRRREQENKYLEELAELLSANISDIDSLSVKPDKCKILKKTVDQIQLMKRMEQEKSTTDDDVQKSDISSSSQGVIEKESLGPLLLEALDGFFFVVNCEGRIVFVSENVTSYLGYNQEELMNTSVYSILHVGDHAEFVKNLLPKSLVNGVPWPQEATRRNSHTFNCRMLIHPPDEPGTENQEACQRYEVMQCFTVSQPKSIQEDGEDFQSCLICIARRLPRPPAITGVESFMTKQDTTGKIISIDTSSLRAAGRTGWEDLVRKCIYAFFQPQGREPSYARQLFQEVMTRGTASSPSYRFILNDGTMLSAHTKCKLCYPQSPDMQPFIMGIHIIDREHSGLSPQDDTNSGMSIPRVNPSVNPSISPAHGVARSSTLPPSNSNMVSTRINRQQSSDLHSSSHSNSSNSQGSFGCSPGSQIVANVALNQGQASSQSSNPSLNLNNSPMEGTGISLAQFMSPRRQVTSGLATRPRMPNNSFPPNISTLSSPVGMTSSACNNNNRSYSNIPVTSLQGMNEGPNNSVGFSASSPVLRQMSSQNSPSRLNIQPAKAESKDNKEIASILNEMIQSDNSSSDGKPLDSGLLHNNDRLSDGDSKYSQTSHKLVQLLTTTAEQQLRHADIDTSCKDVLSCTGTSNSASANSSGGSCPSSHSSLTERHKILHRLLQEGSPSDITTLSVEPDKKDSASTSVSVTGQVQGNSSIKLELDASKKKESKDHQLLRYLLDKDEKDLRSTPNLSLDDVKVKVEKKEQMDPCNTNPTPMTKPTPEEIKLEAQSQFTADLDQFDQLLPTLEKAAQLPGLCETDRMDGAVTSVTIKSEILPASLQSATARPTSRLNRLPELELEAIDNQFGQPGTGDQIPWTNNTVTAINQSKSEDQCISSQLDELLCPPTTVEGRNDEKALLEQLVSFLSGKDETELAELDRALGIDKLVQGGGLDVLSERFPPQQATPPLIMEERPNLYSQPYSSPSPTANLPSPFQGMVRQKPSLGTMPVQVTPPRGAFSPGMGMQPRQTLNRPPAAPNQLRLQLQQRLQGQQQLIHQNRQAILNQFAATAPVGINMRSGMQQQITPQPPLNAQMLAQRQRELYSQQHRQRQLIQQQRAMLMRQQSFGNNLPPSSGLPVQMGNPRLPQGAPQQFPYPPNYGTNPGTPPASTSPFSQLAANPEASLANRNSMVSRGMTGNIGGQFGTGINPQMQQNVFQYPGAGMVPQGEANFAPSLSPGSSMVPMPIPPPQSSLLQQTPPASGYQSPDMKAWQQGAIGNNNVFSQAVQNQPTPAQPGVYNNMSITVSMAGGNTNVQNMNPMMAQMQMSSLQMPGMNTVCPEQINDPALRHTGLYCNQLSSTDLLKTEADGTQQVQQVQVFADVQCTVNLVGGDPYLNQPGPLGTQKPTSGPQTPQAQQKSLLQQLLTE
Nuclear receptor coactivator 3 (Homo sapiens), sequence (Q9Y6Q9 whole entry, looked up, the tested form may be a part): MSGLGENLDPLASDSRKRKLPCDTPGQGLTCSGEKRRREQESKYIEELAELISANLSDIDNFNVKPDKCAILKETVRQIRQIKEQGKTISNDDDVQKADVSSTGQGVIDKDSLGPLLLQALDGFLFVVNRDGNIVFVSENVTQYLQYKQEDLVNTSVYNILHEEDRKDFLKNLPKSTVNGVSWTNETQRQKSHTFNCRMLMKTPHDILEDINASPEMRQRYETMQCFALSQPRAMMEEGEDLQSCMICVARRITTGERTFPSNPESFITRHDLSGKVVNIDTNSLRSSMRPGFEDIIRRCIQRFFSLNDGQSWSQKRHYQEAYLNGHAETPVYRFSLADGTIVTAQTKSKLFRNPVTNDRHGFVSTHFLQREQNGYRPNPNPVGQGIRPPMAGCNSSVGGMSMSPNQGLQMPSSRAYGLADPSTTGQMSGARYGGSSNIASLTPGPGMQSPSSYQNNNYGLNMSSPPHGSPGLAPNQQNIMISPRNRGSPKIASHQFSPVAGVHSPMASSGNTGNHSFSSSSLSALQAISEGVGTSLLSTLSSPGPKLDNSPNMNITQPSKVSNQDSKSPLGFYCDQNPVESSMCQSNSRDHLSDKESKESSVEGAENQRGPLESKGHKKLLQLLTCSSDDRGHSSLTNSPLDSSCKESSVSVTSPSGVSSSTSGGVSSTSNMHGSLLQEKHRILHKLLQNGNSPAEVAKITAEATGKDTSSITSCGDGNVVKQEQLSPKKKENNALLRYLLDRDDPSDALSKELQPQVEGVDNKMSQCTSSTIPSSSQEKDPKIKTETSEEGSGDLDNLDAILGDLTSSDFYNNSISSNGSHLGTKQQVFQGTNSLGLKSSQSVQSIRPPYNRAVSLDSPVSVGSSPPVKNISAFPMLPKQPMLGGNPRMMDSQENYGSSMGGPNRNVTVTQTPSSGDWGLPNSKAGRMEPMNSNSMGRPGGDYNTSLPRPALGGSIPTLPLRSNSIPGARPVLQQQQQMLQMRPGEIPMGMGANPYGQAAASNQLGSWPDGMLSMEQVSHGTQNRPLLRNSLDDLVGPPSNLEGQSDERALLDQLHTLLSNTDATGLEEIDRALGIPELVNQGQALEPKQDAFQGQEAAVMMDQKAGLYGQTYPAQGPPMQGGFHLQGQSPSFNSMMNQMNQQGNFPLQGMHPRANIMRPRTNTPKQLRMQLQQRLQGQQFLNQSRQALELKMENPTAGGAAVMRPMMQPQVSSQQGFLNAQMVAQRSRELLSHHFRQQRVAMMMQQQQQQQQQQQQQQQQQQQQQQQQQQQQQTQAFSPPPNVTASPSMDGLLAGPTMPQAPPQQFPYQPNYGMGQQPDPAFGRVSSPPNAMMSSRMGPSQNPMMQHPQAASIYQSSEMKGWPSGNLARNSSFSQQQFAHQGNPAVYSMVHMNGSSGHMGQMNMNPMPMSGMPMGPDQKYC
Nuclear receptor subfamily 5 group A member 2 (Homo sapiens), sequence (O00482 whole entry, looked up): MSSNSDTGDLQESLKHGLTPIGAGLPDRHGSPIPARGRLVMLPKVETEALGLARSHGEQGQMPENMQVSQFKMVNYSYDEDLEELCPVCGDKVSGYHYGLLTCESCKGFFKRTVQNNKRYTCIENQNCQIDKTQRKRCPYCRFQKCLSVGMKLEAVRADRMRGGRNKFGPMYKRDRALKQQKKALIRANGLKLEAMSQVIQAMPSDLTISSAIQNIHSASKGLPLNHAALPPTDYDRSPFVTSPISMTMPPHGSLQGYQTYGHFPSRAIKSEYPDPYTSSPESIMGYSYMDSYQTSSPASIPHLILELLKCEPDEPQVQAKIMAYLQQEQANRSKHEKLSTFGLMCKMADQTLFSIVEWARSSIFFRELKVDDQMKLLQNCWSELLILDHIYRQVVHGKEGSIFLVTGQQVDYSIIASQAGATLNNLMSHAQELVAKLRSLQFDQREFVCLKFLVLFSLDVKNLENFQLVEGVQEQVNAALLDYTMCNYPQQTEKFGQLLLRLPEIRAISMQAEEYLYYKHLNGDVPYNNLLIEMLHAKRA

Cc1cccc(NC(=O)c2cc(Cl)ccc2[N+](=O)[O-])c1
inactive: [1] 42.4% | [2] 27% | [3] 17.7%
active: [4] 51.4% | [5] 44.3% | [6] 51% | [7] 58.4% | [8] 33.2%

COc1cccc(/C=N/Nc2ncnc3c2ncn3Cc2ccccc2)c1O
active: [1] 58.9% | [2] 31% | [3] 48% | [4] 28.4% | [5] 84.4% | [6] 99.4% | [7] 86.1% | [8] 78.3%

CN(C)c1ncnc2c1nnn2C1OC(CO)C(O)C1O (stereo not drawn)
inactive: [3] 29.6%
active: [1] 82.7% | [2] 81.1% | [4] 81% | [5] 91.3% | [6] 105% | [7] 93.5% | [8] 88.8%

c1ccc(-c2nnc(-c3ccccn3)nc2NC2CCCCC2)cc1
active: [1] 70.2% | [3] 49.1% | [5] 82.6% | [6] 88.9% | [7] 74.7% | [8] 45.4%
inactive: [2] 14.8% | [4] 18.8%

COc1ccc(C=C2CS(=O)(=O)CC(=Cc3ccc(OC)cc3)C2=O)cc1
inactive: [1] 29.7% | [3] -73.9%
active: [2] 46.8% | [4] 55.9% | [5] 43.9% | [6] 83% | [7] 83.7% | [8] 80.1%

CC(=O)c1cccc(N=c2scc(-c3ccc(S(=O)(=O)N4CCOCC4)cc3)n2CCO)c1
inactive: [1] 21.9% | [3] -14.3%
active: [2] 47.4% | [4] 49.4% | [5] 35.2% | [6] 63.3% | [7] 69.7% | [8] 61.1%
